Records with an inconclusive call do not appear. Values without a mark were called inactive. Activity calls are given as the source filed them. The call rests on the fitted dose curve; in most records, active means well fitted inhibition curve with a large enough effect; inconclusive means small, poorly fitted or top-dose-only effect; inactive means flat fitted curve, though single readings scatter.

This is an account of results in PubChem BioAssay (NCATS).
On the % scale 0 is the no-effect control and ±100 the full control effect; potency means the concentration at half of the fitted maximal effect.

The first assay has as its system HaCat. In words: Cytotoxic Profiling of Annotated Libraries Using Quantitative High-Throughput Screening (AID 1296008). Further: nearly all actives have a fitted effect of over 60% in size. The settings on record: Five cell lines viability, CellTiter-Glo ATP luminescence, 48-72 h; max response: active compounds read low. The essentials:
(§1)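 Cells exposed to compounds for 48 or 72 hr at 37 degrees Celsius. Viability read as ATP-coupled luminescence with CellTiter-Glo after 10 min at room temperature.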
Regarding `NC[C@@](O)(c1ccc(Cl)cc1)c1ccc(-c2cn[nH]c2)cc1`, the Potency was 8200 nM (active).

As for `CC(O)/C=C/C1C(C)C(O[C@@H]2O[C@H](CO)[C@@H](O)[C@H](O)[C@H]2O)C(O)CC1(C)C` (some centres undefined), the max response is 1.9%. The same measure, in the same setting: under `CO[C@H]1C[C@@H]2CC[C@@H](C)[C@@](O)(O2)C(=O)C(=O)N2CCCC[C@H]2C(=O)O[C@H]([C@H](C)C[C@@H]2CC[C@H](n3cnnn3)[C@H](OC)C2)CC(=O)[C@H](C)/C=C(\C)[C@@H](O)[C@@H](OC)C(=O)[C@H](C)C[C@H](C)/C=C/C=C/C=C/1C` stands -3.38%; under `CC(=O)N[C@H]1[C@H](O[C@H]2CC[C@@]3(C)C(CC[C@]4(C)C3CC=C3C5CC(C)(C)CC[C@]5(C(=O)O)[C@H](O)C[C@]34C)C2(C)C)O[C@H](CO[C@@H]2OC[C@H](O)[C@H](O)[C@H]2O[C@@H]2OC[C@@H](O)[C@H](O)[C@H]2O)[C@@H](O)[C@@H]1O` (some centres undefined), -6.42%; under `CCOc1cc(CC(=O)NC(CC(C)C)c2ccccc2N2CCCCC2)ccc1C(=O)O` (centres undefined), 3.59%. Regarding `O=C(/C=C/c1cccc(S(=O)(=O)Nc2ccccc2)c1)NO`, the Potency is 5020 nM (active). Take `COC(=O)C1=CO[C@@H](O[C@@H]2O[C@H](CO)[C@@H](O)[C@H](O)[C@H]2O)[C@H]2[C@@H]1C=C[C@@]21C=C([C@H](C)O)C(=O)O1`: the outcome was inactive.

Consider `O=C(OC1C=C(CO)C2C(OC3OC(CO)C(O)C(O)C3O)OC=CC12)c1ccc(O)cc1` (centres undefined), for which the max response is -13.5%. For the molecule `CCC(C)/C=C(C)/C=C/c1cc2c(cn1)C(=O)C(C)(OC(C)=O)C(O)=C2Cl` (centres undefined), the molecule was classed as inactive.

On to `C=C[C@H]1[C@H](O[C@@H]2O[C@H](CO)[C@@H](O)[C@H](O)[C@H]2O)OC=C(C(=O)OC)[C@H]1CCOC(=O)c1cc(O)c(O)c(O)c1`, for which the max response was 4.92%.

The next assay deals with KB-3-1. The assay is described as above. The settings on record: Five cell lines viability, CellTiter-Glo ATP luminescence, 48-72 h; max response: active compounds read low. The essentials: as §1
For orientation: Cellular ATP, detected with luciferase, serves as a proxy for viable cell number.
For `CC(C)c1cc(C(=O)N2CC[C@H](NC(=O)C3CC3)C2)n[nH]1`, the max response is -1.18%. Still for that read-out and setting: under `CC(Cc1cc2c(c(C(N)=O)c1)N(CCCO)CC2)NCCOc1ccccc1OCC(F)(F)F` (centres undefined) stands -19.6%. Turning to `CCC(C)C(=O)OC1CC(O)C23C4OCC5(C(O)CC2C1(C)C(O)O4)C3C(=O)C(O)C1(C)C(O)(c2ccoc2)CC2OC251` (centres undefined), the Potency is 968 nM (active).

Regarding `C=C(CCC1=C(C)[C@H]2[C@H](CC3[C@@H]4CC=C5C[C@@H](O)C[C@@H](O)[C@]5(C)C4[C@H](O)C[C@@]32C)O1)CO[C@@H]1O[C@H](CO)[C@@H](O)[C@H](O)[C@H]1O` (some centres undefined), the Potency is 1720 nM (active).

Consider `COc1c2cc(c(O)c1OC)-c1cc(ccc1O)CCC(O)CCCC2` (centres undefined), for which the molecule was classed as inactive. As to `Cc1cc(C)c2c(N)c(C(=O)NCc3ccc(Cl)cc3)sc2n1`, the max response is -4.61%. For `NC1CCC(Nc2cc(-c3cccc(NCc4cccc(F)c4)n3)c(Cl)cn2)CC1` (centres undefined), the Potency is 366 nM (active). Same read-out and setting: the result for `O=C(NCc1ccc(S(=O)(=O)c2cc(F)cc(F)c2)cc1)c1ccc2nccn2c1` reads 4.6 nM (active); that for `CCCNc1ccc2ncc(-c3ccc4[nH]ncc4c3)n2n1`, 1300 nM (active).

Turning to `CC(C)=CCC/C(C)=C/Cc1ccc(O)c(C2OC(=O)c3cc(C(=O)O)cc(O)c32)c1O` (centres undefined), the max response was -2.57%. For `Cn1nnc(-c2ccc(-c3ccc(N4C[C@H](CO)OC4=O)cc3F)cn2)n1`, the max response is -14%. The same measure, in the same setting: under `CO[C@H]1C[C@@H]2CC[C@@H](C)[C@@](O)(O2)C(=O)C(=O)N2CCCC[C@H]2C(=O)O[C@H]([C@H](C)C[C@@H]2CC[C@@H](OP(C)(C)=O)[C@H](OC)C2)CC(=O)[C@H](C)/C=C(\C)[C@@H](O)[C@@H](OC)C(=O)[C@H](C)C[C@H](C)/C=C/C=C/C=C/1C` stands 3.84%; under `CCC1C(=O)OC23C=C[C@@H]4C(C(=O)O)=CO[C@H](O[C@@H]12)[C@@H]43` (some centres undefined), -1.99%. As to `C[C@@H]1COCCN1c1cc(C2(S(C)(=O)=O)CC2)nc(-c2cccc3[nH]ccc23)n1`, the Potency is 2590 nM (active).

`NC(=O)c1csc(C2OC(CO)C(O)C2O)n1` (centres undefined): the molecule was called inactive.

On to `COCCN1CCN(Cc2ccc(-c3n[nH]c4c3C(=O)c3c(NC(=O)NN5CCOCC5)cccc3-4)cc2)CC1`, for which the Potency was 146 nM (active).

Consider `CC1OC(OC2C(C)OC(OC3C(O)C(CO)OC(O[C@H]4CC[C@@]5(C)C(CC[C@]6(C)C5CC=C5C7[C@@H](C)[C@H](C)CC[C@]7(C(=O)O)CC[C@]56C(=O)O)C4(C)C)C3O)C(O)C2O)C(O)C(O)C1O` (some centres undefined), for which the max response was 9.21%. As for `CC(C)c1cc(CNc2nc(Nc3cc(C4CC4)[nH]n3)cc(N3CCN(C)CC3)n2)on1`, the Potency was 146 nM (active). Turning to `C=C(F)c1sc(CNCCCNc2cc(=O)c3ccccc3[nH]2)c(C)c1Br`, the Potency is 16400 nM (active). For `Cc1[nH]c2ccccc2c1C1=C(NCCc2ccc(F)cc2)C(=O)N(C)C1=O`, the max response was -15.2%. As to `CCCOc1ccc(-c2nc(OC)c3ccccc3n2)cc1`, the molecule was classed as inactive. With `O=[N+]([O-])c1cccc2[nH]c(CNc3nc(N4CCOCC4)nc4c3ncn4-c3ccsc3)nc12`, the Potency was 164 nM (active). The same measure, in the same setting: the result for `CC(C)c1nc(-c2ccc(NC(=O)Nc3cccc(C(F)(F)F)c3)c3ccccc23)c2c(N)nccn12` reads 5800 nM (active). For the molecule `CCCCC1CCN(CCCC(=O)c2ccccc2C)CC1`, the max response is -21.4%.

With `CCN1CCN(Cc2ccc(NC(=O)c3ccc(C)c(/C=C/c4cnc5[nH]ccc5c4OC)c3)cc2C(F)(F)F)CC1`, the Potency is 18400 nM (active). Take `COC1C(CO)OC(n2cnc3c(=O)[nH]cnc32)C1O` (centres undefined): the max response was 2.15%. Same read-out and setting: the result for `O=C(C(c1ccccc1)c1ccccc1)N1CCN(CC(O)COc2cccc3ncccc23)CC1` (centres undefined) reads -28.1%. With `COC1=CC(=O)CC(C)C12Oc1cc(OC)cc(O)c1C2=O` (centres undefined), the outcome was inactive. As for `CC(=O)O[C@@H]1[C@H](O)[C@@H](O[C@@H]2O[C@@H](C)[C@H](O[C@@H]3OC[C@@H](O)[C@H](O[C@@H]4OC[C@@H](O)[C@H](O)[C@H]4O)[C@H]3O)[C@@H](O[C@@H]3O[C@H](CO)[C@@H](O)[C@H](O)[C@H]3O)[C@H]2O)[C@H](OC(=O)[C@]23CCC(C)(C)C[C@H]2C2=CCC4[C@@]5(C)CC[C@H](O[C@@H]6O[C@H](C(=O)O)[C@@H](O)[C@H](O[C@@H]7OC[C@@H](O)[C@H](O)[C@H]7O)[C@H]6O[C@@H]6O[C@H](CO)[C@H](O)[C@H](O)[C@H]6O)[C@@](C)(C=O)C5CC[C@@]4(C)[C@]2(C)CC3)O[C@@H]1C` (some centres undefined), the max response is -1.2%. Consider `NC[C@@](O)(c1ccc(Cl)cc1)c1ccc(-c2cn[nH]c2)cc1`, for which the Potency is 11600 nM (active).

As for `CC(O)/C=C/C1C(C)C(O[C@@H]2O[C@H](CO)[C@@H](O)[C@H](O)[C@H]2O)C(O)CC1(C)C` (some centres undefined), the max response is 3.1%. The same measure, in the same setting: the result for `CO[C@H]1C[C@@H]2CC[C@@H](C)[C@@](O)(O2)C(=O)C(=O)N2CCCC[C@H]2C(=O)O[C@H]([C@H](C)C[C@@H]2CC[C@H](n3cnnn3)[C@H](OC)C2)CC(=O)[C@H](C)/C=C(\C)[C@@H](O)[C@@H](OC)C(=O)[C@H](C)C[C@H](C)/C=C/C=C/C=C/1C` reads -0.0133%; that for `CC(=O)N[C@H]1[C@H](O[C@H]2CC[C@@]3(C)C(CC[C@]4(C)C3CC=C3C5CC(C)(C)CC[C@]5(C(=O)O)[C@H](O)C[C@]34C)C2(C)C)O[C@H](CO[C@@H]2OC[C@H](O)[C@H](O)[C@H]2O[C@@H]2OC[C@@H](O)[C@H](O)[C@H]2O)[C@@H](O)[C@@H]1O` (some centres undefined), 4.32%. Still for that read-out and setting: the result for `CCOc1cc(CC(=O)NC(CC(C)C)c2ccccc2N2CCCCC2)ccc1C(=O)O` (centres undefined) reads -3.75%. Take `O=C(/C=C/c1cccc(S(=O)(=O)Nc2ccccc2)c1)NO`: the Potency was 2820 nM (active). Turning to `COC(=O)C1=CO[C@@H](O[C@@H]2O[C@H](CO)[C@@H](O)[C@H](O)[C@H]2O)[C@H]2[C@@H]1C=C[C@@]21C=C([C@H](C)O)C(=O)O1`, the result was inactive. Consider `O=C(OC1C=C(CO)C2C(OC3OC(CO)C(O)C(O)C3O)OC=CC12)c1ccc(O)cc1` (centres undefined), for which the result was inactive. `CCC(C)/C=C(C)/C=C/c1cc2c(cn1)C(=O)C(C)(OC(C)=O)C(O)=C2Cl` (centres undefined): the molecule was called inactive. On the same count and under the same terms, the result for `C=C[C@H]1[C@H](O[C@@H]2O[C@H](CO)[C@@H](O)[C@H](O)[C@H]2O)OC=C(C(=O)OC)[C@H]1CCOC(=O)c1cc(O)c(O)c(O)c1` reads “inactive”.
